± gives the standard deviation. In all, about 8,200 sequences were measured (“pre-steady-state target cleavage rate”: median about 0.024, highest 2% from about 1.3 on). For the sample, the highest values were picked, then their nearest neighbours and some sequences at random.
Tested on: MIWI (PIWIL1) piRISC loaded with L1MC piRNA (30 nt)
Experiment: pre-steady-state target cleavage rate (min^-1); MIWI and MILI are mouse PIWI proteins and EfPiwi is from a freshwater sponge; tags in brackets are library labels; higher = faster piRNA-guided slicing of the target
Details: guide: L1MC piRNA 5'p-UAACUAAAUACUAUGCAAGCUGUAGGUCCU
Procedure: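 Cleave-'n-Seq: a library of target RNAs (target site embedded in constant flanks, ACAGCATTCCGCGTTAGTGATATCCG... 5' flank; DNA-blocked outside the site) at 0.1 nM was incubated with 1 nM active mouse MILI or MIWI piRISC (synthetic 5'-monophosphorylated piRNA guide) with or without 500 nM mouse GTSF1 at 33 °C for 1 min to 16 h. Uncleaved targets were sequenced and normalised to non-target controls, and the pooled three trials were fitted to a burst-and-steady-state model to give the pre-steady-state cleavage rate (min^-1; k3 is constrained to at most 1e-4). Sequence is the target site only; target names encode pairing extent (gX:gY) and contiguous / 1-mismatch / 2-mismatch / bulge geometry. Fits with R² ≤ 0 are excluded.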

[1] = auxiliary factor: 500 nM mouse GTSF1
[2] = auxiliary factor: none (no GTSF1)

Sequence	pre-steady-state target cleavage rate [1]	pre-steady-state target cleavage rate [2]
UCCUGGAUGUCCUUGCAUAGUAUAUUAGUUA	0.025 ± 0.0089	
UCCUGGUACAGCUAGCAUAGUAUUAAGUUA	0.378 ± 0.051	0.00772 ± 0.0027
UGGACCUACAGCUUGCAUAGUAUUUCGUUA	0.411 ± 0.054	0.0397 ± 0.0067
UCGACACUACAGCUUGCAUAGUAUUUAGUUA	0.961 ± 0.061	0.0557 ± 0.0088
UCGACCUACUGCUUGCAUAGUAUUUAGUUA	1.41 ± 0.035	0.0694 ± 0.011
UCCUGGUACUCGUUGCAUAGUAUUUAGUAA	0.0165 ± 0.0088	
UCCUGCUACAGCUUGCAUGGUAUUUAGUUA	1.2 ± 0.1	0.0413 ± 0.0095
UCCACCUACGCUUGCAUAGUAUUUAGUUA	0.998 ± 0.04	0.0451 ± 0.0077
UCCUCCUACAGCUUGCAUAGUAUUUAGAUUA	0.342 ± 0.031	0.0121 ± 0.0024
UCCUCCUACUGCUUGGAUAGUAUUUAGUUA	1.21 ± 0.04	0.0517 ± 0.0073
AGCACCUUCAGCUUGCAUAGUAUUUAGUUA	0.711 ± 0.089	0.0548 ± 0.014
AGGACGAACAGCUUGCAUAGUAUUUAGUUA	1.27 ± 0.045	0.084 ± 0.016
UCGACCUACAGCGUGCAUAGUAUUUAGUUA	1.73 ± 0.072	0.0576 ± 0.0085
AGGACCUACAGCAAGCAUAGUAUUUAGUUA	1.2 ± 0.069	0.0105 ± 0.0035
UCCUGGUACAGCUUGCAUAGUUAUUAGUAA	0.0627 ± 0.017	0.00413 ± 0.0036
UCCACGAUCAGCUUGCAUAGUAUUUAGUAA	1.09 ± 0.079	0.0387 ± 0.009
AGGACCUACAGCUUGCAUAGUAUUUUAGUUA	1.08 ± 0.058	0.056 ± 0.014
UCGACCUACAGCAUGCAUAGUAUUUAGUUA	1.48 ± 0.049	0.0548 ± 0.013
UCCUGGAUGAGCUUGCAUAGUAUUUUCUAA	0.222 ± 0.052	
UCGACCUACAGCUUGCAUAGUAUUGAGUUA	0.499 ± 0.042	0.0477 ± 0.0089

Sequence	pre-steady-state target cleavage rate [1]	pre-steady-state target cleavage rate [2]
UCCUGCUACAGCUUGCAAAGUAUUUAGAAA	0.319 ± 0.043	0.00338 ± 0.0032
UCCUGGAUGUCCUUGCAUAGUAUUUAGUGUA	0.0232 ± 0.0073	0.00487 ± 0.0027
UCCUGGAUCUGCUUGCAUUGUAUUUAGUUA	0.228 ± 0.037	0.0147 ± 0.0049
AGGACCUACAGCUUGCGUAGUAUUUAGUUA	1.24 ± 0.077	0.075 ± 0.013
AGGACCUACAGCUUGCAUAGUAUUUAGUUG [g2:g30:cont:t1G]	0.455 ± 0.046	0.0773 ± 0.018
UGGACCUAUCAGCUUGCAUAGUAUUUAGUUA	1.48 ± 0.086	0.074 ± 0.016
AGGACCUUACAGCUUGCAUAGUAUUUAGUUA	1.33 ± 0.06	0.0925 ± 0.016
UCCUGGAUGUGCUUGCAUUGUUUUUAGUUA	0.0048 ± 0.0031	
UCGACCUACAGCAAGCAUAGUAUUUAGUAA	0.818 ± 0.066	0.00275 ± 0.0026
AGGACCUACACGCUUGCAUAGUAUUUAGUUA	1.1 ± 0.065	0.0703 ± 0.01
UCCUGGUUGUGCUUGCAUAGUAUUUAGUAA	0.2 ± 0.022	0.0175 ± 0.0053
UCCUGGAUCAGCUUGCAUAGUAAUUAGAUA	0.216 ± 0.036	0.0126 ± 0.0029
UCCACCUAGAGCUAGCAUAGUAUUUAGUUA	0.339 ± 0.042	0.0098 ± 0.0019
UCGACCACAGCUUGCAUAGUAUUUAGUUA	1.22 ± 0.051	0.0643 ± 0.011
UCGACCUACAGCUUGGUUAGUAUUUUCAAA	0.0241 ± 0.0089	
UCCUGCUACCGCUUGCAUAGUAUUUAGUUA	1.1 ± 0.1	0.0571 ± 0.011
UCCUGGAUGACGCUUGCAUAGUAUUUAGUUA	0.911 ± 0.059	0.0648 ± 0.0085
UGGACCUACAGCUUGACAUAGUAUUUAGUUA	0.986 ± 0.1	0.00706 ± 0.0031
UGGACCUACAGCUUGGCAUAGUAUUUAGUUA	1.01 ± 0.26	0.0197 ± 0.0048
UCGACCUACAGGUUGCAAAGUAUUUAGUUA	1.33 ± 0.054	0.0193 ± 0.0046

Sequence	pre-steady-state target cleavage rate [1]	pre-steady-state target cleavage rate [2]
UGGACCUACAGCUUGCAUAGUAUUUAGUUA [g2:g29:cont:t1A]	1.61 ± 0.09	0.0718 ± 0.013
UGCACCUACAGCUAGCAUAGUAUUUAGUUA	1.22 ± 0.097	0.0194 ± 0.0043
UCCUCCUACAGCUUGCAUAGUAUAUUGUUA	0.368 ± 0.033	0.0145 ± 0.0039
UCCUGGAUGAGCUUGGAUAGUAUUUACUUA		0.00357 ± 0.0031
UCCUCCUACAGCUUGGAUAGUAUUUAGAUA	0.372 ± 0.039	0.00865 ± 0.0019
UCCUCCUACAGCUCGCAUAGUAUUUAGUUA	1.31 ± 0.051	0.0488 ± 0.0093
UCCUCCUACAGCUUGUAUAGUAUUUAGUUA	1.38 ± 0.042	0.0427 ± 0.008
UCCUGGUACAGCUUGCAUAGUUAAUAGAAA	0.023 ± 0.0089	
UGGACUCUACAGCUUGCAUAGUAUUUAGUUA	1.4 ± 0.066	0.0856 ± 0.017
UGGACCUACAGCUUGCGUAGUAUUUAGUUA	1.79 ± 0.11	0.0538 ± 0.01
AGGGCCUACAGCUUGCAUAGUAUUUAGUUA	1.39 ± 0.061	0.106 ± 0.023
UCCUCCUACAGCUUGCAUAGUACUUUAGUUA	0.588 ± 0.024	0.00867 ± 0.0017
UCCUGGUACAGCUUGCAUAGUAUUUGGUUA	0.449 ± 0.037	0.0417 ± 0.0074
UCCUGGAUGUCGAACGUAAGUAUUUAAUUA	< 0.0001	
AGAGACCUACAGCUUGCAUAGUAUUUAGUUA	1.46 ± 0.067	0.091 ± 0.017
UCCUGGAUCAGCAUGCAUAGUAUUUAGAUA	0.375 ± 0.034	0.00494 ± 0.0022
AGCACCUACAGCUUGCAUAGUAUUUAGUUA	1.19 ± 0.16	0.246 ± 0.073
UCCUGGAUCAGCUUGCAUAGUAUUUUAGUUA	0.979 ± 0.05	0.0222 ± 0.0046
UGGACGUACAGCUUGCAUUGUAUUUAGUUA	0.79 ± 0.05	0.0432 ± 0.01
UCGACCAACAGCUUGCAUAGUAAUUAGUUA	0.972 ± 0.041	0.0305 ± 0.0074
